Screen size: about 5,500 compounds; about 2,000 (36%) were called active. About 18% were inconclusive and are not listed. Rule as the data show it: active = normalized growth mostly below about 0.91 (no sharp cut-off); inconclusive = no clear call, values can overlap the other calls; inactive = mostly above about 0.92. The list shows a part of the results.
Test: chemical genetic growth profiling, strain panel (AID 1159580);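 also: tested at 20 µM; growth read once vehicle control cultures reached saturation at 30 °C; 1 = growth at the plate median or of vehicle wells; lower values mean less growth of the strain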
Details: S. cerevisiae deletion strains, growth OD

Measured: normalized growth

CN(C/C=C/C#CC(C)(C)C)Cc1cccc2ccccc12
inactive: locus YLR357W, strain rsc2, hits give low values 1.11
active: locus YAL021C, strain ccr4, hits give low values 0.121 | locus YAL026C, strain drs2, hits give low values 0.0882 | locus YAL030W, strain snc1, hits give low values 0.334 | locus YBL061C, strain skt5, hits give low values 0.256 | locus YBR009C, strain hhf1, hits give low values 0.293 | locus YBR023C, strain chs3, hits give low values 0.254 | locus YBR171W, strain sec66, hits give low values 0.793 | locus YBR231C, strain swc5, hits give low values 0.423 | locus YBR279W, strain paf1, hits give low values 0.376 | locus YCL011C, strain gbp2, hits give low values 0.228 | locus YCL016C, strain dcc1, hits give low values 0.334 | locus YCL061C, strain MRC1, hits give low values 0.478 | locus YCL069W, strain vba3, hits give low values 0.283 | locus YCR088W, strain abp1, hits give low values 0.498 | locus YDL005C, strain med2, hits give low values 0.246 | locus YDL040C, strain nat1, hits give low values 0.528 | locus YDR001C, strain nth1, hits give low values 0.573 | locus YDR069C, strain doa4, hits give low values 0.567 | locus YDR137W, strain rgp1, hits give low values 0.492 | locus YDR159W, strain sac3, hits give low values 0.512 | locus YDR195W, strain ref2 1.34 [resistant] | locus YDR297W, strain sur2, hits give low values 0.398 | locus YDR334W, strain swr1, hits give low values 0.492 | locus YDR335W, strain msn5, hits give low values 0.219 | locus YDR392W, strain spt3, hits give low values 0.163 | locus YEL003W, strain gim4, hits give low values 0.311 | locus YEL037C, strain rad23, hits give low values 0.372 | locus YEL061C, strain CIN8 (second series), hits give low values 0.444 | locus YER015W, strain faa2, hits give low values 0.384 | locus YER016W, strain bim1, hits give low values 0.484 | locus YER111C, strain swi4, hits give low values 0.417 | locus YER155C, strain BEM2 (second series), hits give low values 0.469 | locus YFR010W, strain ubp6, hits give low values 0.457 | locus YGL167C, strain pmr1, hits give low values 0.909 | locus YGL173C, strain kem1, hits give low values 0.488 | locus YGL227W, strain vid30, hits give low values 0.536 | locus YGL240W, strain doc1, hits give low values 0.459 | locus YGL253W, strain hxk2, hits give low values 0.208 | locus YHR013C, strain ard1, hits give low values 0.241 | locus YHR027C, strain rpn1, hits give low values 0.442 | locus YHR030C, strain SLT2, hits give low values 0.471 | locus YHR079C, strain IRE1, hits give low values 0.792 | locus YHR142W, strain chs7, hits give low values 0.174 | locus YJL092W, strain hpr5, hits give low values 0.468 | locus YJL095W, strain BCK1 (second series), hits give low values 0.0681 | locus YJL095W, strain BCK1, hits give low values 0.472 | locus YJL115W, strain asf1, hits give low values 0.664 | locus YJL129C, strain trk1, hits give low values 0.351 | locus YJL154C, strain vps35, hits give low values 0.649 | locus YJL164C, strain tpk1, hits give low values 0.215 | locus YJL166W, strain qcr8, hits give low values 0.266 | locus YJL187C, strain SWE1, hits give low values 0.272 | locus YJR066W, strain TOR1, hits give low values 0.683 | locus YKL160W, strain elf1, hits give low values 0.296 | locus YKR026C, strain gcn3, hits give low values 0.452 | locus YKR091W, strain srl3, hits give low values 0.626 | locus YLL001W, strain dnm1, hits give low values 0.37 | locus YLL026W, hits give low values 0.283 | locus YLL041C, strain sdh2, hits give low values 0.462 | locus YLR027C, strain aat2, hits give low values 0.225 | locus YLR113W, strain HOG1, hits give low values 0.807 | locus YLR221C, strain rsa3, hits give low values 0.25 | locus YLR258W, strain gsy2, hits give low values 0.285 | locus YLR262C, strain YPT6 (second series), hits give low values 0.397 | locus YLR320W, strain mms22, hits give low values 0.189 | locus YLR342W, strain FKS1, hits give low values 0.513 | locus YLR370C, strain arc18, hits give low values 0.405 | locus YLR384C, strain iki3, hits give low values 0.635 | locus YML120C, strain ndi1, hits give low values 0.325 | locus YMR058W, strain fet3, hits give low values 0.281 | locus YMR125W, strain sto1, hits give low values 0.533 | locus YMR129W, hits give low values 0.361 | locus YMR205C, strain PFK2, hits give low values 0.532 | locus YMR231W, strain pep5, hits give low values 0.188 | locus YNL071W, strain lat1, hits give low values 0.209 | locus YNL183C, strain NPR1, hits give low values 0.808 | locus YNL209W, strain ssb2, hits give low values 0.395 | locus YNL248C, strain rpa49, hits give low values 0.378 | locus YNL322C, strain KRE1 (second series), hits give low values 0.506 | locus YNR049C, strain mso1, hits give low values 0.562 | locus YOR001W, strain rrp6, hits give low values 0.26 | locus YOR070C, strain gyp1, hits give low values 0.166 | locus YOR080W, strain dia2, hits give low values 0.516 | locus YOR083W, strain WHI5, hits give low values 0.369 | locus YOR106W, strain vam3, hits give low values 0.187 | locus YOR231W, strain MKK1, hits give low values 0.769 | locus YOR265W, strain rbl2, hits give low values 0.432 | locus YOR270C, strain vph1, hits give low values 0.192 | locus YOR290C, strain snf2, hits give low values 0.305 | locus YPL051W, strain arl3, hits give low values 0.199 | locus YPL078C, strain atp4, hits give low values 0.373 | locus YPL106C, strain sse1, hits give low values 0.444 | locus YPL240C, strain hsp82, hits give low values 0.334 | locus YPL256C, strain CLN2, hits give low values 0.81

From PubChem BioAssay AID1159580 (chemical genetic matrix, 2015)
